High-throughput results as filed in PubChem.
MIN6 prolif – induces beta-cell replication in MIN6 cells; MIN6 cells proliferation, ATPlite luminescence, 48 h; cells starved in 0.2% serum; 100% = growth in 10% serum; proliferation, % at 10 µM; actives 0.29% (n = 330,000); AID 2380;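 active means compounds whose signal lies at least 3.5 SD above the mean of all wells on their plate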;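 further: 0% = DMSO-treated cells in low-serum medium and 100% = 10% serum control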
APOBEC3G inh – APOBEC3G (human) deaminase inhibition; Q9HC16; inhibition, % at 20 µM; recombinant A3G, ssDNA deamination FAM/TAMRA fluorescence; actives 0.28% (n = 330,000); AID 493012;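 active means inhibition of at least 40% at 20 µM, with no more than 30% in the related APOBEC3A deaminase screen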;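 further: plate controls were DMSO wells with A3G for no effect and wells lacking A3G enzyme for full effect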
VLA-4 inh – inhibition in a human VLA-4 binding assay; P13612; actives 0.2% (n = 330,000); VLA-4 expressing cells, ligand binding flow cytometry; inhibition, % (about 7 µM as worked out from the volumes in the protocol); AID 2557; in the data active means inhibition above about 50%
Target sequence (P13612 whole entry, looked up): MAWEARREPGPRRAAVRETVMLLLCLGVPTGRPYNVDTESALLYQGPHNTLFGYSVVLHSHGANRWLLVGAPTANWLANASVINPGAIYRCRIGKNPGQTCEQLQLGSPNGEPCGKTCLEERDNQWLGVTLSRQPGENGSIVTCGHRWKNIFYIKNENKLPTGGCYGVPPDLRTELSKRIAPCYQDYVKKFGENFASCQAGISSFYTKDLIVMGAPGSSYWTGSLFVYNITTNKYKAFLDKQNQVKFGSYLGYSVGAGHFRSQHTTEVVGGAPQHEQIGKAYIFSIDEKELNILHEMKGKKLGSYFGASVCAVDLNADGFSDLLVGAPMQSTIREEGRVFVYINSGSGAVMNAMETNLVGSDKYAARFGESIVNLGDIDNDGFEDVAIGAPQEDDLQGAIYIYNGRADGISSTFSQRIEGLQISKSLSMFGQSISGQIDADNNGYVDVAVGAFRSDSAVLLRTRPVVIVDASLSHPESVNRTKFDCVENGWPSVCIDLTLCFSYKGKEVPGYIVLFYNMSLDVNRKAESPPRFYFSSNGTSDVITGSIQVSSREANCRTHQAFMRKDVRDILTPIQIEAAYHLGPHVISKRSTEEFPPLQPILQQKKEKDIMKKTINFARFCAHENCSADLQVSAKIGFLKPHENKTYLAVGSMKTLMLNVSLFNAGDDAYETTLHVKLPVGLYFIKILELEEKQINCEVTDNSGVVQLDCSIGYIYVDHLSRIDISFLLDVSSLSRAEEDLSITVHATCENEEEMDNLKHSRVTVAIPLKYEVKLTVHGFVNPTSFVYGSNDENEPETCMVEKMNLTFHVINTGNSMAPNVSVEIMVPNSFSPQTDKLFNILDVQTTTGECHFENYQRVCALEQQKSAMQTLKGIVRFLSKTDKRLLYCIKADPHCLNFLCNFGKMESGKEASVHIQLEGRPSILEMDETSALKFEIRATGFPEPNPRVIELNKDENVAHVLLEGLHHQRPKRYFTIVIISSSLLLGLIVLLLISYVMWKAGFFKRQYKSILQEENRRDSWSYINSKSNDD
NRP1-CendR mod – modulators of CendR peptide binding to human neuropilin-1. AID 602438. actives 0.85% (n = 360,000). FAM-RPARPAR peptide binding to NRP-1, fluorescence polarization. O14786. inhibition, % at 25 µM;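 active means inhibition or corrected inhibition above about 18%, plus a signal ratio from 0.5 to 1.5, limit read from the data, passing the limit was not always enough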
APOBEC3A inh – blocks human APOBEC3A ssDNA deamination; inhibition, % at 20 µM; actives 0.41% (n = 330,000); recombinant A3A, FAM/TAMRA ssDNA deamination fluorescence; AID 493011;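 active means at least 40% inhibition at 20 µM here, with at most 30% in a related deaminase screen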;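 further: plate controls were A3A with DMSO for no effect and wells lacking A3A enzyme for full effect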
APOBEC3A confirm – APOBEC3A (human) deaminase inhibition, confirmed; shares compounds with APOBEC3A inh; recombinant A3A, ssDNA deaminase UDG fluorescence assay; inhibition, % at 20 µM; actives 63% (n = 1,400);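 active means inhibition reaching a set limit, 80% of the first screen's cutoff, at 20 µM in any replicate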;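 further: plate controls were DMSO wells with A3A for no effect and wells lacking A3A enzyme for full effect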
UDG A3A counter – counter-screen for APOBEC3A inhibitors: UDG; shares compounds with APOBEC3A inh; UDG counterscreen, FAM/TAMRA uracil oligo fluorescence; inhibition, % at 20 µM; 1,000 tested, under 10 active; AID 504714; call rule not given here
Active calls of the source: *; x = not tested or not shown. A selection: hits, their analogues and other compounds. The true share with any hit is near 1.8%.

SMILES	MIN6 prolif	APOBEC3G inh	VLA-4 inh	NRP1-CendR mod	APOBEC3A inh	APOBEC3A confirm	UDG A3A counter
Cc1ccc(S(=O)(=O)N(CCC(=O)N2CCOCC2)c2ccccc2)cc1	1.9	8.8	x	6.8	61.8*	27.1	x
C#CCn1cc(/C=N/NC(=O)COc2cccc3cccnc23)c2ccccc21	-3.8	11.9	8.0	-24.9	64.5*	47.2*	-2.0
COc1ccc(C(=O)N2CCc3cc(OC)c(OC)cc3C2c2ccc(OC)c(OC)c2)cc1OC (centres undefined)	6.3	-9.0	5.5	-6.8	58.6*	5.5	6.1
Nn1c(Cc2ccccc2F)n[nH]c1=S	-0.7	12.4	5.0	-11.2	-4.0	x	x
O=C(Cc1cccs1)NNC(=S)NCc1ccco1	-2.0	-6.9	13.3	-11.5	77.9*	-3.6	-3.1
CCCCOc1ccc(NC(=O)CCSc2nccn2C)cc1	0.0	16.3	3.6	6.7	41.8*	0.7	x
CC(C)(C)N(Cc1ccccc1)C(=O)CN1C(=O)c2ccccc2S1(=O)=O	0.9	1.2	-1.8	10.6	45.1*	37.6*	2.4
Cc1nn(Cc2ccc(F)cc2)c(C)c1NC(=O)c1cc2ncc(Br)cn2n1	-0.7	4.3	-0.2	3.1	40.7*	26.4	x
Cc1cc(C)cc(N=C2NC(=O)/C(=C/c3cccs3)S2)c1	-3.6	13.2	5.7	-10.8	42.0*	26.3	x
CNC(=O)/C(C#N)=C/c1ccc(OCCOc2ccccc2)cc1	-0.7	-2.0	5.6	1.4	1.6	x	x
COc1ccccc1N1C(=N)S/C(=C\c2ccc(-c3ccccc3C(=O)O)o2)C1=O	0.0	28.2	-7.1	-143.6	43.7*	32.1*	-2.2
CCC(COC(=O)Nc1cccc(C)c1C)NC(=O)OCC(C)C (centres undefined)	-1.9	-6.4	5.1	7.2	-2.3	x	x
CC(Cc1ccccc1)Nc1ncnc2c1ncn2C1OC(CO)C(O)C1O (centres undefined)	1.6	0.2	44.3	-3.5	1.6	x	x
C/C(=N\NC(=O)CN1CCCCC1)c1ccccc1O	-2.0	10.6	-4.9	-1.4	40.5*	20.4	x
C=CCN(c1ccccc1)S(=O)(=O)c1cccc(C(=O)N2CC(C)CC(C)C2)c1 (centres undefined)	-3.9	-9.4	-13.9	5.6	-5.3	x	x
Nc1ccc2oc(CCc3ccccc3)nc2c1	0.6	-4.0	1.1	11.6	59.7*	-6.6	-2.0
CC1(C)Oc2ccc3ccc(=O)oc3c2C(/C=N/O)=C1Cl	-1.0	7.6	7.2	12.7	66.9*	53.8*	-2.0
CNC(=O)/C(C#N)=C\c1ccc(CNS(=O)(=O)c2ccc(Cl)cc2)o1	0.5	11.3	-2.5	4.2	71.0*	77.2*	-2.7
O=C1Nc2ccccc2/C1=N/c1sc2c(c1C(=O)NCCc1ccccc1)CCCC2	-6.6	-1.7	-10.1	14.0	43.8*	-3.9	0.9
NS(=O)(=O)c1cc(C(=O)OCC(=O)Nc2ccc3[nH]c(=O)[nH]c3c2)ccc1Cl	-0.4	2.1	3.7	1.0	49.6*	44.2*	-2.9
C/C(=N\Nc1ccc(S(N)(=O)=O)cc1[N+](=O)[O-])c1cccnc1	-2.9	-10.1	-1.5	-1.2	3.4	x	x
O=C(CN1CCOCC1)OCCCc1ccccc1	-0.2	-1.5	-2.4	0.9	-1.4	x	x
Cc1ccc(NS(=O)(=O)c2ccc3[nH]c(=O)sc3c2)cc1	-2.0	-5.2	9.3	13.2	-1.3	x	x
COCc1cc(=O)n2[nH]c(-c3ccsc3-n3c(C)ccc3C)cc2n1	-3.4	52.6	-3.3	-74.5	56.6	x	x
CCN(CC(=O)Nc1c(F)cccc1F)C(=O)C1CC1	-1.7	1.8	3.8	7.0	-1.3	x	x
SMILES	MIN6 prolif	APOBEC3G inh	VLA-4 inh	NRP1-CendR mod	APOBEC3A inh	APOBEC3A confirm	UDG A3A counter
COc1cc(N=Nc2cccc(S(N)(=O)=O)c2)c2ccccc2c1N	x	x	-181.4	-77.2	x	x	x
O=C(COC(=O)c1cc2c(s1)CCCC2)Nc1ccc(Cl)cn1	-1.8	-0.7	0.9	0.9	-0.7	x	x
CCN1C(=NCCN2CCOCC2)N[C@@H](c2ccccc2)C(C(=O)OC)=C1C	-2.4	5.7	40.0	-6.4	48.6*	51.7*	-0.6
COCCNC(=O)C1(C)Cc2c(-c3ccc(N(C)C)cc3)ccnc2O1 (centres undefined)	x	x	x	-3.7	x	x	x
CN1CCN(c2ccc(Cl)cc2NC(=O)CC2OC(=O)c3ccccc32)CC1 (centres undefined)	-2.0	28.7	11.4	14.8	95.5*	69.1*	-2.2
COCCNC(=O)C1(C)CCN(C(=O)c2ccc3c(c2)C(C)(C)CCC3(C)C)C1 (centres undefined)	x	x	x	4.7	x	x	x
Cc1ccc(C(=O)Nc2ccc3c(c2)CCC3)cc1S(=O)(=O)N1CCOCC1	0.5	-3.0	4.5	-0.3	-0.5	x	x
CCN1C(=NCCOC)N[C@@H](c2cccs2)C(C(=O)OC)=C1C	1.2	17.1	18.8	2.1	57.7*	66.9*	-5.3
CCC(=O)N1CCc2cc(OC)c(OC)cc2C1COc1ccccc1OC (centres undefined)	x	x	x	-0.2	x	x	x
O=C(c1cc2cc([N+](=O)[O-])ccc2oc1=O)n1cccn1	-2.7	21.4	14.2	0.4	58.8*	38.9*	x
Cc1cc(C)n(CC2CC(=O)N(c3cc(Cl)cc(Cl)c3)C2=O)n1 (centres undefined)	-3.6	-4.7	0.0	-5.7	-0.9	x	x
COc1ccc(CCCC(=O)NC2CCCCC2C)c(C)c1 (centres undefined)	-1.9	29.3	4.7	-10.7	70.7*	70.8*	2.8
CCOC(=O)C(C)Sc1nc2c(c(=O)[nH]c(=O)n2C)n1CCc1ccccc1 (centres undefined)	-0.3	6.4	-9.4	-0.2	0.0	x	x
CCOC(=O)c1c(NC(=O)OC)sc2c1CCC2	-1.6	-5.5	-6.9	-15.7	54.1*	-5.8	0.9
Cc1nc(CNC(=O)C2CCC(=O)N(CCc3ccc(Cl)cc3)C2)sc1C (centres undefined)	3.7	-4.7	-9.7	-10.6	-4.4	x	x
COC(=O)C1=C(C)N(Cc2ccccc2)C(=NCc2ccccc2)N[C@H]1c1cccc(F)c1	-7.9	-1.6	44.7	-4.0	25.0	x	x
O=C(O)C1(S(=O)(=O)c2ccc(Cl)cc2)CCC1	0.0	-3.8	6.7	15.0	-1.7	x	x
Cc1c(-c2ccc(OCCN3CCCCC3)cc2)c(=O)oc2ccc3ccccc3c12	x	x	x	-12.4	x	x	x
Cc1cc(=O)oc2c1c(C)nn2-c1nn[nH]n1	2.0	23.2	3.1	1.1	58.8*	72.2*	-1.8
